RGS8-Gao = regulators of human RGS8-Galphao interaction. response (percent of control binding), % at 10 µM. 0.34% of 220,000 active. P09471. multiplexed bead flow cytometry, RGS8-Galphao binding; actives lie on both sides. AID 1423; in the data active = response below about 60% or above about 140%; inactive = in between;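 note: Galphao activated as the GDP aluminium fluoride complex binding bead-coupled RGS8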
Target sequence (P09471 whole entry, looked up): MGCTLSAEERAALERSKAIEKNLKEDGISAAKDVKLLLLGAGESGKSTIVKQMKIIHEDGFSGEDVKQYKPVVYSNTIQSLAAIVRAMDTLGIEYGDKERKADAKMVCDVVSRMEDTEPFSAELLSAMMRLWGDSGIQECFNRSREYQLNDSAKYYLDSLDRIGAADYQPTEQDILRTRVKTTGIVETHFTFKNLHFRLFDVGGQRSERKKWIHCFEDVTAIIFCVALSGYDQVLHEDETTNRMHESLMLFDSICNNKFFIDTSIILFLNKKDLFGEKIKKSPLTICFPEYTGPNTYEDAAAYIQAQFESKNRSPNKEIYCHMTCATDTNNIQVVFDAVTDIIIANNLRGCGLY
RGS16-Gao HTS = RGS16-Galphao interaction regulator (human); 0.38% of 220,000 active; bead-based flow cytometry RGS16-Galphao binding, fluorescence; actives lie on both sides; binding response (% of control), % at 10 µM; O15492+P09471;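 note: Galphao activated by GDP with aluminum fluoride before binding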
Target sequence (O15492 whole entry, looked up): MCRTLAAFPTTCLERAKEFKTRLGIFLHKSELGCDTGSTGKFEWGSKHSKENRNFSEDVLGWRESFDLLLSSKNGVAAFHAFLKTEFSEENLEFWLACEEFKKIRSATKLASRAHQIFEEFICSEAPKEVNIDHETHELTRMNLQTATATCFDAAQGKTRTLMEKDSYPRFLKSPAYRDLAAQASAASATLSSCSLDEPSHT
Target sequence (P09471 whole entry, looked up): as the sequence (P09471 whole entry, looked up) above
RGS4-Gao reg = human RGS4-Galphao interaction regulation. P09471. Multiplexed bead flow cytometry, RGS4-Galphao binding; actives lie on both sides. binding response (% of control), % at 10 µM. 0.33% of 220,000 active; in the data active = binding response below about 49% or above about 150%; inactive = in between;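 note: fluorescent Galphao activated with aluminum fluoride binding bead-coupled RGS4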
GSH fluor = compound fluoresces at 488/530 nm on GSH beads | GSH beads flow cytometry, compound fluorescence 488/530 nm; active compounds read high | fluorescence (KMESF) at 10 µM | 0.25% of 190,000 active | AID 1776; in the data active = fluorescence above about 89;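 note: glutathione beads carrying GST-tagged Bcl family fusion proteins plus one bare bead set; values are compound well signal with DMSO vehicle wells as background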
RGS7-Gao reg = modulates binding of RGS7 to human Galphao; 0.35% of 220,000 active; P09471; binding response (% of control), % at 10 µM; Multiplexed bead flow cytometry; actives lie on both sides; AID 1439; in the data active = binding response below about 49% or above about 150%; inconclusive = no clear call, values can overlap the other calls; inactive = in between;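 note: fluorescent Galphao held in activated GDP-AlF4 state binding bead-coupled RGS7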
Avidin bead fluor = compound fluoresces at 488/530 nm on avidin beads. AID 1775. fluorescence (KMESF) at 10 µM. compound fluorescence 488/530 nm, flow cytometry; active compounds read high. 0.38% of 220,000 active; in the data active = fluorescence above about 47
RGS4-Gao HTS = modulates binding between human RGS4 and Galphao | multiplexed bead flow cytometry, RGS–Galpha-o binding | shares compounds with RGS16-Gao HTS | RGS4–Galpha-o binding response, % at 10 µM | 99% of 1,600 active | AID 1504;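 note: fluorescently labeled Galpha-o bound to GDP with aluminium fluoride binding biotinylated RGS beads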
Avidin counter = interferes with biotinylated probe binding to avidin beads | 1,700 tested, under 10 active | streptavidin beads, fluorescein-biotin binding, flow cytometry | inhibition, % at 10 µM | shares compounds with RGS16-Gao HTS;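 active = inhibition above 50%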;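 note: median green fluorescence of gated singlet beads compared with DMSO control wells; 0% = DMSO wells and 100% = complete loss of bead fluorescence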
RGS8-Gao single = confirmation of regulators of human RGS8-Galphao interaction | binding response (% of control), % at 10 µM | bead-based flow cytometry RGS8-Galphao binding, fluorescence; actives lie on both sides | shares compounds with RGS16-Gao HTS | 3% of 1,700 active; in the data active = binding response below about 72% or above about 130%; inactive = in between;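 note: Galphao activated as GDP AlF4 complex before binding bead RGS8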
RGS7-Gao confirm = RGS7-Galphao interaction regulation, single point confirmation; shares compounds with RGS16-Gao HTS; bead-based flow cytometry RGS7-Galphao binding; actives lie on both sides; response (percent of control binding), % at 10 µM; 7.8% of 1,700 active; in the data active = response below about 75% or above about 130%; inactive = in between;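 note: fluorescent Galphao activated with GDP and aluminum fluoride binding bead-coupled RGS7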
RGS16-Gao single = confirmation of regulators of human RGS16-Galphao interaction | shares compounds with RGS16-Gao HTS | bead-based flow cytometry, RGS16-Galphao binding; actives lie on both sides | response (% of control binding), % at 10 µM | 4% of 1,700 active; in the data active = response below about 74% or above about 130%; inactive = in between;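 note: Galphao activated as the GDP aluminium fluoride complex binding bead-coupled RGS16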
RGS4-Gao single = confirmation of regulators of human RGS4-Galphao interaction | shares compounds with RGS16-Gao HTS | RGS4-Galphao binding, multiplexed bead flow cytometry; actives lie on both sides | binding response (% of control), % at 10 µM | 4% of 1,700 active | AID 1840; in the data active = binding response below about 74% or above about 130%; inactive = in between
RGS19-Gao single = confirmation of regulators of human RGS19-Galphao interaction; shares compounds with RGS16-Gao HTS; bead-based flow cytometry RGS19-Galphao binding; actives lie on both sides; response (percent of control binding), % at 10 µM; 5% of 1,700 active; AID 1841; in the data active = response below about 50% or above about 160%; inactive = in between;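 note: 100% = no compound control and 0% = blank background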
* = called active by the depositor; i = inactive; ? = inconclusive; . = no result given; + = active, no number; [ ] = remark or other dose. Only some compounds are listed: those with a hit (about 1.2% of all), similar ones and a draw of the others. Unless noted, the rule behind the calls is not given here.

SMILES	RGS8-Gao	RGS16-Gao HTS	RGS4-Gao reg	GSH fluor	RGS7-Gao reg	Avidin bead fluor	RGS4-Gao HTS	Avidin counter	RGS8-Gao single	RGS7-Gao confirm	RGS16-Gao single	RGS4-Gao single	RGS19-Gao single
COc1ccc(-n2nc(C)c3sc(C)nc3c2=O)cc1	101	106	100	.	?	6	.	.	.	.	.	.	.
CCOc1ccc(CCNC(=O)c2[nH]c(C)c(C(C)=O)c2C)cc1OCC	.	.	.	10	.	.	.	3	101	96	99	98	91
Cc1cc(C)nc(NC(=NCCc2c[nH]c3ccccc23)NC(=O)Nc2ccc(Cl)c(Cl)c2)n1	82	13*	108	11	106	10	108*	0	100	100	100	100	108
Cc1cccc(C)c1NC(=O)C(C)N1CCCCC1 (configuration not stated)	100	97	98	.	?	4	.	.	.	.	.	.	.
COC(=O)CNC(=O)c1ccc(C)s1	96	99	100	22	101	14	.	.	.	.	.	.	.
Cc1csc(NC(=O)C2C3C=CC(C3)C2C(=O)O)n1 (configuration not stated)	10*	-20*	-23*	32	-9.1*	-4	.	-1	99	103	100	100	112
O=C(CSC1CC(=O)N(c2ccc(C(=O)O)cc2)C1=O)Nc1ccc(Cl)cc1 (configuration not stated)	99	109	123	31	241*[activator]	117*	123*	-1	105	96	104	103	114
Cc1cccc(Cc2nnc(CCC(=O)N(C)C3CCOC3)o2)c1 (configuration not stated)	98	99	96	12	98	12	.	.	.	.	.	.	.
CCOC(=O)c1cccc(NC(=O)C2(S(=O)(=O)c3ccc(Cl)cc3)CC2)c1	101	102	101	8	104	8	.	.	.	.	.	.	.
CCC(C)Sc1nc(O)cc(=O)[nH]1 (configuration not stated)	89	131	110	21	248*[activator]	239*	110*	2	98	104	100	101	88
COc1ccc(OC)c(NC(=O)NNC(=O)CCCOc2ccc(Cl)cc2C)c1	99	104	94	17	98	9	.	.	.	.	.	.	.
COc1ccccc1N1CCN(S(=O)(=O)CC23CCC(CC2=O)C3(C)C)CC1 (configuration not stated)	15*	14*	23*	30	17*	0	.	0	99	101	98	96	70
COC(=O)c1ccccc1NC(=O)c1ccc2c(c1)OCCO2	131	231*[activator]	134	52	137	15	134*	1	98	94	97	100	87
CC1(C)CC(=O)C2=C(C1)Nc1ccccc1NC2c1cccnc1 (configuration not stated)	133	198	115	13	115	20	.	.	.	.	.	.	.
CSc1nc(N)c2c(C)c(C)sc2n1	101	102	97	9	96	7	.	.	.	.	.	.	.
CCCCNC(=O)CN(CCc1ccccc1)S(C)(=O)=O	108	149	169*[activator]	12	133	23	.	i	107	118	110	114	109
Cc1nn(-c2ccccc2)c(C)c1NC(=O)c1cccs1	80	-7.9*	82	10	88	9	82*	0	101	103	100	103	101
NC(=O)c1cccc(CC(=O)c2ccccc2)c1	88	84	86	.	?	6	.	.	.	.	.	.	.
CCOc1ccccc1OCCCC(=O)Nc1sccc1C(N)=O	95	97	90	11	91	8	.	.	.	.	.	.	.
CCC(Oc1ccccc1)C(=O)N(Cc1ccccc1)c1ccccn1 (configuration not stated)	97	100	93	24	90	10	.	.	.	.	.	.	.
Cc1cc(/C=N/Nc2nc(N3CCOCC3)nc(N3CCOCC3)n2)c(C)n1-c1ccccc1	7.9*	28	27*	21	51	58*	.	0	100	101	101	101	113
CCN(CC)S(=O)(=O)c1ccc2c(c1)nc(CCC(=O)Nc1ccc3c(c1)OCO3)n2CC	71	20*	82	25	88	1	82*	-1	100	87	98	92	102
COCCNC(=O)c1cc(Sc2nnc(C)s2)nc2ccccc12	60*	40	36*	.	?	2	.	-1	105	94	111	96	109
CCOc1ccc2c(c1)n(CO)c(=S)n2CO	100	104	112	25	176*[activator]	104*	112*	0	91	79	93	90	110
COc1ccc(C(=O)c2cc([N+](=O)[O-])ccc2N2CCOCC2)cc1	87	69	89	10	93	1	.	.	.	.	.	.	.
Cc1ccc(C)c(S(=O)(=O)Nc2ccccc2C(=O)Nc2cc(C)on2)c1	101	110	102	14	107	34	.	.	.	.	.	.	.
CC(=O)N(O)CCCCCNC(=O)CCC(=O)N(O)CCCCCNC(=O)CCC(=O)N(O)CCCCCN	51*	35	61	22	55	4	61*	-2	53*	58*	42*	57*	64
O=S(=O)(NCCOc1ccccc1)c1ccc2ccccc2c1	86	-1.5*	90	12	89	5	90*	.	.	.	.	.	.
CCN(CC)C(=O)CSc1nc(O)cc(=O)n1CC	97	113	126	14	166*[activator]	156*	126*	.	.	.	.	.	.
O=C(CCC1CCCN(C(=O)c2cncs2)C1)NCc1ccc(F)c(F)c1 (configuration not stated)	95	119	109	13	231*[activator]	220*	109*	-1	101	97	100	101	83
